A selection: hits, their analogues and other compounds. The true share with any hit is near 1.8%.
CtBP-E1A inh – qHTS Assay for Inhibitors of the CtBP/E1A Interaction; activity change, % (concentration not given with the values); AID 651724, 2012; AlphaScreen GST-E1A/His-CtBP binding, 1536-well; stronger effect = lower value; CtBP / adenovirus E1A interaction (AlphaScreen); 340,000 compounds, 0.49% hits
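GST-E1A and His-tagged CtBP (125 nM each as 5X stock) were preincubated with pin-transferred compound for 2 h at 37 °C in the dark, then glutathione donor and nickel acceptor beads were added for 1 h before AlphaScreen reading.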
Six1-Eya2 inh – qHTS Assay for Inhibitors of the Six1/Eya2 Interaction. 360,000 compounds, 0.56% hits. activity change, % (no concentration beside the values). AlphaScreen GST-Six1/His-Eya2 binding, biochemical; stronger effect = lower value. AID 651725, 2012. Homeobox protein SIX1 (Homo sapiens) + Protein phosphatase EYA2 (Homo sapiens), …
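AlphaScreen with GST-Six1 and His-Eya2 (5X mix: 250 nM and 500 nM), glutathione donor and nickel acceptor beads; buffer 50 mM Tris pH 8.0, 300 mM NaCl, 1 mM TCEP; 1 h at 37 C in the dark.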
Akt phos inh – HTS Assay for Inhibitors of Akt Phophorylation: Primary Screen; Neuro2A IGF-stimulated pAkt S473 HTRF, 20 min; stronger effect = lower value; activity change, % for hits at 50 µM; 360,000 compounds, 0.32% hits; in the data active = activity change below about -80%; inconclusive = mostly about -51% to -80%
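Neuro2A cells (4,500/well, DMEM with 0.5% FBS) were treated with compound at a single 50 µM final concentration, stimulated with 6 nM IGF for 20 min at 37 °C, and lysed. Phospho-Akt Ser473 was read by HTRF as 665/615 ratio ×10^4.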
PI5P4K alpha inh – qHTS for Inhibitors of phosphatidylinositol 5-phosphate 4-kinase (PI5P4K). Phosphatidylinositol 5-phosphate 4-kinase type-2 alpha (Homo sapiens), P48426. PI5P4Kalpha enzyme, ADP-Glo luminescence, 60 min; stronger effect = lower value. max response, %. 330,000 compounds, 1.2% hits; active = max response of -50% or lower; inconclusive = between -30% and -50%; inactive = -30% or higher; note: value at the top dose of about 77 µM
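Human PI5P4Kalpha with substrate in 0.038 M HEPES pH 7.4, 0.28 mM EGTA, 0.1% CHAPS, 5% DMSO; reaction started with 5 microM ATP (final), 60 min at room temperature. ADP formed read by ADP-Glo luminescence.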
PI4K2A inh – qHTS for small molecular inhibitors of PI4K2A | Phosphatidylinositol 4-kinase type 2-alpha (Homo sapiens), Q9BTU6 | purified PI4K2A, ADP-Glo luminescence, 1 h; stronger effect = lower value | activity change, negative = inhibition, % at 76.9 µM | 420,000 compounds, 0.13% hits | AID 1346378, 2018; in the data active = activity change below about -50%; inconclusive = mostly about -30% to -49%;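 note: -100% = wells without enzyme as full effect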
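ADP-Glo luminescence measured ADP generated by PI4K2A enzyme (4 ug/mL before mixing) with 1.2 mM PI substrate (pre-mix) and 300 microM ATP (pre-mix). Tris pH7.5 buffer with MgCl2, Triton X-100; 1 h reaction at ambient temperature.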
* = called active by the depositor; i = inactive; ? = inconclusive; / = not tested or not shown. Cut-off read from the data, not from the text of the source, unless noted: active = activity change below about -65%; inconclusive = mostly about -30% to -63%; inactive = weaker than that. Unless noted, % is set by controls: 0 for no effect and ±100 for the full control effect.

SMILES	CtBP-E1A inh	Six1-Eya2 inh	Akt phos inh	PI5P4K alpha inh	PI4K2A inh
Oc1c(Br)cc(/C=N/Nc2nncc3ccccc23)cc1Br	-5	-6	i	-62*	3
C=C1c2cccc(O)c2C(=O)C2C(=O)[C@]3(O)C(=O)C(C(N)=O)C(=O)[C@@H](N(C)C)[C@@H]3[C@@H](O)[C@H]12 (stereo partly specified)	?	?	i	-71*	?
O=C(/C=C/c1ccc(O)c(O)c1)c1ccc(S(=O)(=O)N2CCCCCC2)cc1	20	-10	i	-64*	-16
O=C(CSc1nnc(NC(=O)c2ccccc2F)s1)NCc1ccco1	-2	11	i	-12	-4
C=CCOC(=O)c1[nH]c2c(c1C)C(=O)CC(c1ccco1)C2 (stereo unspecified)	-3	-13	i	-61*	-9
O=C1NC(=S)S/C1=C\C=C\c1ccc([N+](=O)[O-])o1	?	?	i	-96*	-14
CCn1cc(/C=C(\NC(=O)c2ccccc2F)C(=O)N2CCN(C)CC2)c2ccccc21	2	1	i	5	-2
Cc1csc(SCC(=O)Nc2cccc3nsnc23)n1	12	44	i	5	-23
CCOC(=O)c1ccc(-n2c(N)c(C(=O)NCC3CCCO3)sc2=S)cc1 (stereo unspecified)	0	-1	i	-12	-1
Cc1cc(O)ccc1Nc1nc(-c2sc(N)nc2C)cs1	-67*	?	/	/	-6
O=C(Nc1ccccc1)c1n[nH]c(Cn2cncn2)n1	1	-2	i	-5	-3
O=c1oc2cc(O)c(Cl)cc2c2ccccc12	-13	-2	i	-28	1
CSc1nc2c(c(=O)[nH]c(=O)n2C)n1CCCc1ccccc1	-3	11	i	-4	1
N#Cc1ccc(N=c2ssnc2Cl)cc1	-3	1	i	-91*	-6
Cc1ccccc1Nc1n[nH]c(=S)s1	-6	-2	i	?	-9
COCCN(C(=O)COC(=O)CSc1cc(C)ccc1C)c1c(N)n(Cc2ccccc2)c(=O)[nH]c1=O	-1	3	i	-5	2
O=C(O)c1cccc(NC2=C(Cl)C(=O)c3ccccc3C2=O)c1	-22	-16	i	-69*	-27
O=C(CC(Cc1ccccc1)c1ccco1)NC1CCCCC1 (stereo unspecified)	0	-3	i	0	-3
CN(CC(=O)Nc1n[nH]c(=S)s1)S(=O)(=O)c1cccc2cccnc12	/	-2	i	-57*	-4
On1cnnc1-c1ccccc1	-2	2	-91%*	4	-1
CCN(C(=O)COC(=O)/C(C#N)=C/c1cc(C)n(CCOC)c1C)c1c(N)n(Cc2ccccc2)c(=O)[nH]c1=O	-11	1	i	3	-2
CCCCCCCC(=O)N/N=C/c1cccnc1	7	5	i	/	0
C(=NNc1ccc2ccccc2n1)c1ccccn1	-69*	-69*	i	-9	-29
C/C(=N\NC(=O)C1COc2ccccc2O1)c1ccc(C)o1 (stereo unspecified)	-12	-3	i	-2	12
Clc1ccc(-c2nc(-c3ccccn3)no2)cc1Cl	13	2	i	/	-3
SMILES	CtBP-E1A inh	Six1-Eya2 inh	Akt phos inh	PI5P4K alpha inh	PI4K2A inh
CN(C)c1ccc(N=Nc2cccc(F)c2)cc1	-67*	-78*	i	56	4
CCN(CC)S(=O)(=O)c1ccc(N/N=C(\C)c2ccncc2)nc1	-7	-7	i	0	2
Cc1ccc(/C=C2/SC(=S)N(c3ccc(S(=O)(=O)Nc4nccs4)cc3)C2=O)cc1	-23	-24	i	-68*	-2
Cc1cc(C)n(C(=O)CNc2ccccc2Cl)n1	26	13	-127%*	13	-2
Cc1ccccc1-c1nc(-c2ccccn2)no1	0	-13	i	-26	-51*
CCN(c1ccccc1)S(=O)(=O)c1ccc(OC)c(NC(=O)c2ccc(=O)[nH]c2)c1	-24	25	i	4	-2
CCOC(=O)c1nnn(-c2ccc([N+](=O)[O-])cc2[N+](=O)[O-])c1C	-66*	-6	i	0	12
CN1CCN(C(=O)C(C(=O)c2ccc(F)cc2)n2ccccc2=O)CC1 (stereo unspecified)	8	-2	-99%*	-2	-3
O=C(CN1C(=O)/C(=C2/SC(=S)N(CCS(=O)(=O)O)C2=O)c2ccccc21)Nc1cccc(Br)c1	-3	?	i	-57*	-12
Oc1c(Br)cc(Br)cc1/C=N/Nc1ccc(Cl)nn1	-18	-22	i	0	-3
Oc1c(I)cc(I)c2cccnc12	-73*	-67*	i	-28	-11
Cc1nnc(SCC(=O)Nc2cccc([N+](=O)[O-])c2)n1CC1CCCO1 (stereo unspecified)	3	-3	i	1	4
Cc1ccc(Sc2c([N+](=O)[O-])ncn2C)cc1	-13	-5	-110%*	1	1
CN1CCOCCOc2ccccc2OCCOCC1	10	-3	i	1	-4
Cc1n[nH]c(=O)c2c(NC(=O)COC(=O)c3cc(F)cc(F)c3)oc(C)c12	2	9	i	1	-3
CN(C)/C=C/C(=O)c1ccc2noc(-c3cccc(F)c3)c2c1	/	0	i	-66*	-2
Cc1c(N2C(=O)c3ccc(Br)cc3C2=O)c(=O)n(-c2ccccc2)n1C	6	5	i	0	-1
Cc1cc(NC(=O)CCCC(=O)OCC(F)(F)C(F)F)cc(C)c1C(=O)O	7	9	-112%*	4	2
Cc1csc(=O)n1CC(=O)OCc1nnc(-c2ccc([N+](=O)[O-])cc2)o1	1	-17	i	2	-2

Bioassay records (PubChem)
